Test results: publication PMC7862700, “An all-to-all approach to the identification of sequence-specific readers for epigenetic DNA modifications on cytosine”

How the values were obtained:
Test in all cases: DAPPL (digital affinity profiling via proximity ligation, sequencing); 10 mM Tris-HCl pH 7.5, 50 mM NaCl, 1 mM DTT, 4% glycerol, room temperature, 30 min; GST-TFs on glutathione beads, 16-mer random dsDNA library, 0.1% formaldehyde crosslink after washing; high values mean tight binding
[1] = molecular target: T1, FLI1 (Homo sapiens, UniProt Q01543 1-452); settings: protein: recombinant; tags: N-terminal GST; dsDNA, one strand shown
T1 sequence: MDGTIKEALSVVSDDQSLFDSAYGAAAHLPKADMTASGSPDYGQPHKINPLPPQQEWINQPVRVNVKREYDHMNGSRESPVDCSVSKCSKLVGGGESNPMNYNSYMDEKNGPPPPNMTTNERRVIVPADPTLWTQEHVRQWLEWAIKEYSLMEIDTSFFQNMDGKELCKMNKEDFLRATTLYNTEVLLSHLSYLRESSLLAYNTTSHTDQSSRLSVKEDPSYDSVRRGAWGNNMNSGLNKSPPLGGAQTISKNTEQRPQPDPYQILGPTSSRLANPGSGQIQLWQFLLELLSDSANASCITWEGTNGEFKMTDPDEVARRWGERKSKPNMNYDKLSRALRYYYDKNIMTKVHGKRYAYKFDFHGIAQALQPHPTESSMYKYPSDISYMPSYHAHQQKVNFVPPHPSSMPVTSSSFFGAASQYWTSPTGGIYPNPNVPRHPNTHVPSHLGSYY
In short: (§1)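 Beads coated with glutathione captured GST-fused human transcription factors that had been expressed in yeast, and the factors were then given DNA barcodes and pooled with a tag-only sample. The pools were incubated with 200 nmole of a random double-stranded 16-mer DNA library in Tris/NaCl/DTT/glycerol buffer for 30 min at room temperature, washed, crosslinked with 0.1% formaldehyde and proximity-ligated with BsaI/T4 ligase at 37 °C for 1 h. PCR amplification and Illumina NextSeq500 sequencing came last. Binding signal is each hexamer's read frequency for a factor divided by its frequency for the tag-only sample.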

[2] = molecular target: T2, ELK1 (Homo sapiens, UniProt P19419 1-428); settings: protein: recombinant; tags: N-terminal GST; dsDNA, one strand shown
T2 sequence: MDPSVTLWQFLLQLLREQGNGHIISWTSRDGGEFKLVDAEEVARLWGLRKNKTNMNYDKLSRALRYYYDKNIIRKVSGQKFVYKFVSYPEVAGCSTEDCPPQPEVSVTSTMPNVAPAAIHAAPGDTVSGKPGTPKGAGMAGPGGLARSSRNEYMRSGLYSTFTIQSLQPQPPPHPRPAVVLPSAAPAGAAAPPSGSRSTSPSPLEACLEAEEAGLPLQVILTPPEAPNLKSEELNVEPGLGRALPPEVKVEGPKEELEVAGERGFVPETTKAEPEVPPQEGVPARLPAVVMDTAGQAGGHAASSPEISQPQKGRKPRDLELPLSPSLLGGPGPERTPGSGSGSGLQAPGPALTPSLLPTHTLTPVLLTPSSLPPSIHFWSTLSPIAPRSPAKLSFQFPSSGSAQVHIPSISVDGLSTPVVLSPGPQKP
In short: as §1

[3] = molecular target: T3, GABPA (Homo sapiens, UniProt Q06546 1-454); settings: protein: recombinant; tags: N-terminal GST; dsDNA, one strand shown
T3 sequence: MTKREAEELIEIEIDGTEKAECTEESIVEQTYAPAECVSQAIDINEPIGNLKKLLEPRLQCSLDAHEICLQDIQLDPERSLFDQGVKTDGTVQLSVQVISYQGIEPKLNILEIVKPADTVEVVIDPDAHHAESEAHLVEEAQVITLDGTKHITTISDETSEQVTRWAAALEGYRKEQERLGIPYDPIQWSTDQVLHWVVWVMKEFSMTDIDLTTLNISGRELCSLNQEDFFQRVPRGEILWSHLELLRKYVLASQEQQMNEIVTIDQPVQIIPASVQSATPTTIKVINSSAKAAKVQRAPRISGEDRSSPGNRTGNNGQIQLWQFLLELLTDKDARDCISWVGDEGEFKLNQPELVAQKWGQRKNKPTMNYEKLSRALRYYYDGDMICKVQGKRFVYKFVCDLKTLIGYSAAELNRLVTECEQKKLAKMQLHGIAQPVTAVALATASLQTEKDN
In short: as §1

[4] = molecular target: T4, ERG (Homo sapiens, UniProt P11308 1-479); settings: protein: recombinant; tags: N-terminal GST; dsDNA, one strand shown
T4 sequence: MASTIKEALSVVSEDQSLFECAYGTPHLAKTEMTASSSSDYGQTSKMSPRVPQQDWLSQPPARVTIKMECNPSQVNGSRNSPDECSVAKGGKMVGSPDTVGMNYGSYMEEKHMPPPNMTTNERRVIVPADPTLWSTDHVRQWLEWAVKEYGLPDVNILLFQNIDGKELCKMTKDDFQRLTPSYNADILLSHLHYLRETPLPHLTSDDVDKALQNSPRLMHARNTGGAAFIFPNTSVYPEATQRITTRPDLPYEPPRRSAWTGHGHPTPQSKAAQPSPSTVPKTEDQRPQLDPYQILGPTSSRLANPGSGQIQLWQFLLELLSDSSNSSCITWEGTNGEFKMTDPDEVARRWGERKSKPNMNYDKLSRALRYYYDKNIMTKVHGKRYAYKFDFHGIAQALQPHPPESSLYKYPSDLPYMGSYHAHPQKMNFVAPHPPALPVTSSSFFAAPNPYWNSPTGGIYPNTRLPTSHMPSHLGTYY
In short: as §1

[5] = molecular target: ELF1 (Homo sapiens, UniProt P32519 1-619); settings: protein: recombinant; tags: N-terminal GST; dsDNA, one strand shown
Sequence of ELF1 (P32519 whole entry): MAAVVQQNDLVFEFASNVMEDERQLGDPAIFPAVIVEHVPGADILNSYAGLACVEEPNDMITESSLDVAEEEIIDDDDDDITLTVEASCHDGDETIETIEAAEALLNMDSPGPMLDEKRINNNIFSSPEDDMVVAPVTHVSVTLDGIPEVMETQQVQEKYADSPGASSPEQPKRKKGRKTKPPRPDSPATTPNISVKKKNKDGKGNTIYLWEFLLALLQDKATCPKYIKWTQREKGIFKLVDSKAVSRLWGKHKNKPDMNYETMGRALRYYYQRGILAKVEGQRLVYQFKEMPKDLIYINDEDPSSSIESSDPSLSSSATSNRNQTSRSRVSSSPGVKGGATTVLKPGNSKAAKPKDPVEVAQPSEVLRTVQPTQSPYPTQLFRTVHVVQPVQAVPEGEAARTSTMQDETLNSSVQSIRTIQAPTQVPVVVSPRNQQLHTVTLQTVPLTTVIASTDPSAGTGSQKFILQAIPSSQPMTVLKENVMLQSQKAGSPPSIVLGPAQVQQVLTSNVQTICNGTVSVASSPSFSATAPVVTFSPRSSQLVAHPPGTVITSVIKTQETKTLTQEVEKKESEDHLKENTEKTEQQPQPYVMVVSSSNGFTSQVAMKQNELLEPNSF
In short: as §1

[6] = molecular target: T5, EHF (Homo sapiens, UniProt Q9NZC4 1-300); settings: protein: recombinant; tags: N-terminal GST; dsDNA, one strand shown
T5 sequence: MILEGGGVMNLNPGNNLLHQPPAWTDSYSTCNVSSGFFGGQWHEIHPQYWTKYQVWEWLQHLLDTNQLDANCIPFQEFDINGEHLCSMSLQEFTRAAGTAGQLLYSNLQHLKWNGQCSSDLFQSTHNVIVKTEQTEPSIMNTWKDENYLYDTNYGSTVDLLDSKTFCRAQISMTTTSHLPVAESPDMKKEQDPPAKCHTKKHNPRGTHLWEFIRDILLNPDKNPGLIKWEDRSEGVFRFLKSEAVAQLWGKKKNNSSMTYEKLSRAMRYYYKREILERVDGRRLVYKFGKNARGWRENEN
In short: as §1

[7] = molecular target: SPI1 (Homo sapiens, UniProt P17947 1-270); settings: protein: recombinant; tags: N-terminal GST; dsDNA, one strand shown
In short: as §1

[8] = molecular target: SPIB (Homo sapiens, UniProt Q01892 1-262); settings: protein: recombinant; tags: N-terminal GST; dsDNA, one strand shown
Sequence of SPIB (Q01892 whole entry): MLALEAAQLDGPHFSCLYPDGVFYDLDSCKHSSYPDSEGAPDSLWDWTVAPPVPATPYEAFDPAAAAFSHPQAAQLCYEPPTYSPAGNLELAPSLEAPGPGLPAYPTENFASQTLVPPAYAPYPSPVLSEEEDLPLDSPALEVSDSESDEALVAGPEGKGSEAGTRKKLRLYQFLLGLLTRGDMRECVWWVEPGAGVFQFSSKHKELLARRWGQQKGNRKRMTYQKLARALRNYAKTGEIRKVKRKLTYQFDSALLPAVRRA
In short: as §1

[9] = molecular target: T6, ELK3 (Homo sapiens, UniProt P41970 1-407); settings: protein: recombinant; tags: N-terminal GST; dsDNA, one strand shown
T6 sequence: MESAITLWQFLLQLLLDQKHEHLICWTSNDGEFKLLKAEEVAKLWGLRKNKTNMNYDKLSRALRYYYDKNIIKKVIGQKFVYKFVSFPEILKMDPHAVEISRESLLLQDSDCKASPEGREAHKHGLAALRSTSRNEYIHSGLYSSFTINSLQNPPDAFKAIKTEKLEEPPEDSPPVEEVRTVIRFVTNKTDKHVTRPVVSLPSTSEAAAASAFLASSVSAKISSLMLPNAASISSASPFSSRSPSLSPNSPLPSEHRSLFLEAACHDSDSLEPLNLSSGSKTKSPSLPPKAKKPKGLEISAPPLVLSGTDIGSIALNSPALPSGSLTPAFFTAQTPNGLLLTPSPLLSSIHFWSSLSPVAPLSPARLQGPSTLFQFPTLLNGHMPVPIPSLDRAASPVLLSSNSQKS
In short: as §1

[10] = molecular target: T7, FEV (Homo sapiens, UniProt Q99581 1-238); settings: protein: recombinant; tags: N-terminal GST; dsDNA, one strand shown
T7 sequence: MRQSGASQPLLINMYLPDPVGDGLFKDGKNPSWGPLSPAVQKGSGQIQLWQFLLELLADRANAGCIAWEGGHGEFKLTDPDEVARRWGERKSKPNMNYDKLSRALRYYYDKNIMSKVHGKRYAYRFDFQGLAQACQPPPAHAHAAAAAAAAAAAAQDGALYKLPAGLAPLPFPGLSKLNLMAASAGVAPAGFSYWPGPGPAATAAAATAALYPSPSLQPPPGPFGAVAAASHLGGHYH
In short: as §1

[11] = molecular target: ETV5 (Homo sapiens, UniProt P41161 1-510); settings: protein: recombinant; tags: N-terminal GST; dsDNA, one strand shown
Sequence of ETV5 (P41161 whole entry): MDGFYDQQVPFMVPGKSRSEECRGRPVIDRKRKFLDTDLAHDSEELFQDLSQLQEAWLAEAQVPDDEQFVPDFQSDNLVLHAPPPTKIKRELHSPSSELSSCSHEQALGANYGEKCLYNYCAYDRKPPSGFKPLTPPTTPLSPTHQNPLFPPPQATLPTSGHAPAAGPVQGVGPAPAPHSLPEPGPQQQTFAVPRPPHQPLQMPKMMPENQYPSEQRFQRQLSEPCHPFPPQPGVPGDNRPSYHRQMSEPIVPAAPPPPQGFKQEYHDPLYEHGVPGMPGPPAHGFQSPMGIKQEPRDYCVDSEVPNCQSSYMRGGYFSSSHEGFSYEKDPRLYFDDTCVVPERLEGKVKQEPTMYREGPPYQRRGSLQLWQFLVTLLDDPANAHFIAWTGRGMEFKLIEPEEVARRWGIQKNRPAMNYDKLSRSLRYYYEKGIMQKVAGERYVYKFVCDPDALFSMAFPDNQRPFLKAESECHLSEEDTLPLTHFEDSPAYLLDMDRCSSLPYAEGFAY
In short: as §1

[12] = molecular target: HSF1 (Homo sapiens, UniProt Q00613 1-529); settings: protein: recombinant; tags: N-terminal GST; chain copies: 3; dsDNA, one strand shown
Sequence of HSF1 (Q00613 whole entry): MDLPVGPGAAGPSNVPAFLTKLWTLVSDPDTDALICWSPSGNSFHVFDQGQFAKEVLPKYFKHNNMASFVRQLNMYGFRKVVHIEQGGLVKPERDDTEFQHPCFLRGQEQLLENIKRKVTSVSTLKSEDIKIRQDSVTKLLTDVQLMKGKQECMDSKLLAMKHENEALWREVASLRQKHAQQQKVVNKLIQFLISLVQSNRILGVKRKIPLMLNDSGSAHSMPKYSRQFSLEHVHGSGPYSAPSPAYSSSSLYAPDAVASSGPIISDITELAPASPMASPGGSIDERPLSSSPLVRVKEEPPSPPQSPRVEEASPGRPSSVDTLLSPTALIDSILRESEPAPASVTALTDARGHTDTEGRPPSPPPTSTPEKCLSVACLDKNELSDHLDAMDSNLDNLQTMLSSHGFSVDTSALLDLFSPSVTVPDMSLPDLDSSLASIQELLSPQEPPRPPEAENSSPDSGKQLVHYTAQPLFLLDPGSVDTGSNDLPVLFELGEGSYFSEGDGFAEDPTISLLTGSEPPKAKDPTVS
In short: as §1

[13] = molecular target: T8, SPIC (Homo sapiens, UniProt Q8N5J4 1-248); settings: protein: recombinant; tags: N-terminal GST; dsDNA, one strand shown
T8 sequence: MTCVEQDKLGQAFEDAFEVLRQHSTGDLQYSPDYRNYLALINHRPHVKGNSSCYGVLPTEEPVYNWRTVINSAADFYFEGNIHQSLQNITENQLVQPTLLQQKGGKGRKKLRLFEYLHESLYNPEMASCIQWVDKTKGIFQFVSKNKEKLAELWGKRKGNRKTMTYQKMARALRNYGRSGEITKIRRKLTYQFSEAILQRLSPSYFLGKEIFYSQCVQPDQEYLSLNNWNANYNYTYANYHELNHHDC
In short: as §1

[14] = molecular target: ELF4 (Homo sapiens, UniProt Q99607 1-663); settings: protein: recombinant; tags: N-terminal GST; dsDNA, one strand shown
Sequence of ELF4 (Q99607 whole entry): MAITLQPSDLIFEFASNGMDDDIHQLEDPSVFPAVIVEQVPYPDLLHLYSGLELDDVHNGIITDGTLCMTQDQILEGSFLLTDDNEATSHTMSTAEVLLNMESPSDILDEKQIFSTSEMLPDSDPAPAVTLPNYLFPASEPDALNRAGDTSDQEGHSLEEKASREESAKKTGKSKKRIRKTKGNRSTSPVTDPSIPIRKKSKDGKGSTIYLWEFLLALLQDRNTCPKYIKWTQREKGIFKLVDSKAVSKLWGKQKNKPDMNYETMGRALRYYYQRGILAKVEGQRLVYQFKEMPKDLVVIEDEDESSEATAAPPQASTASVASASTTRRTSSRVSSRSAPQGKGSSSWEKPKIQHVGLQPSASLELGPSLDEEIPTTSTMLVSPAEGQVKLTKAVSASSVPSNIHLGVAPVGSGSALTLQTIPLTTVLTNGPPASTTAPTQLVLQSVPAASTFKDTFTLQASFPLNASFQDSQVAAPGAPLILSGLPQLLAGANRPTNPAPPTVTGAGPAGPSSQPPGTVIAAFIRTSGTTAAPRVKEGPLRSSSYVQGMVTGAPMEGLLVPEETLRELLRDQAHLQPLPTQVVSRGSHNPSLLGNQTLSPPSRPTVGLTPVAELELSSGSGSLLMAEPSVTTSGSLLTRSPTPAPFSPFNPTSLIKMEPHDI
In short: as §1

[15] = molecular target: T9, ELK4 (Homo sapiens, UniProt P28324-2 1-405); settings: protein: recombinant; tags: N-terminal GST; dsDNA, one strand shown
T9 sequence: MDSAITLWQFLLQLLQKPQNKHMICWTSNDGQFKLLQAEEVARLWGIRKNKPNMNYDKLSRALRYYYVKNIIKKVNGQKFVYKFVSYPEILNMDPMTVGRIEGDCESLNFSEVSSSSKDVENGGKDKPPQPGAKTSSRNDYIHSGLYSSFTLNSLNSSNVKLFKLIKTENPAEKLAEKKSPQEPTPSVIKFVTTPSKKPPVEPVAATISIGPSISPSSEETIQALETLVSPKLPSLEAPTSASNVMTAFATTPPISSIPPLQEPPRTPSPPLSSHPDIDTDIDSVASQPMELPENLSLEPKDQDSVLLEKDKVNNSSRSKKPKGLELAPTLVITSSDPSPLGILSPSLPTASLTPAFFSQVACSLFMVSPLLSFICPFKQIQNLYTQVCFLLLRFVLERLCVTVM
In short: as §1

[16] = molecular target: T10, ETV2 (Homo sapiens, UniProt O00321 1-342); settings: protein: recombinant; tags: N-terminal GST; dsDNA, one strand shown
T10 sequence: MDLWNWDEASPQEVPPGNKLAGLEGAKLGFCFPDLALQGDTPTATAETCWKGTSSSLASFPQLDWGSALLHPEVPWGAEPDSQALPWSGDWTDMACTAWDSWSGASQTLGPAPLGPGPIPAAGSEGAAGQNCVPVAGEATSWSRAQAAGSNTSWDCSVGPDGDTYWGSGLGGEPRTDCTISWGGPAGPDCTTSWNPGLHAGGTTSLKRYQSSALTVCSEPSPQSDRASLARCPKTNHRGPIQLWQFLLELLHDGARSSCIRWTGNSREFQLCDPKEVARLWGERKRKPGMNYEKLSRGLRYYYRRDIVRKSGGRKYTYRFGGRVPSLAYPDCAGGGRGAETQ
In short: as §1

[17] = molecular target: T11, ELF3 (Homo sapiens, UniProt P78545 1-371); settings: protein: recombinant; tags: N-terminal GST; dsDNA, one strand shown
T11 sequence: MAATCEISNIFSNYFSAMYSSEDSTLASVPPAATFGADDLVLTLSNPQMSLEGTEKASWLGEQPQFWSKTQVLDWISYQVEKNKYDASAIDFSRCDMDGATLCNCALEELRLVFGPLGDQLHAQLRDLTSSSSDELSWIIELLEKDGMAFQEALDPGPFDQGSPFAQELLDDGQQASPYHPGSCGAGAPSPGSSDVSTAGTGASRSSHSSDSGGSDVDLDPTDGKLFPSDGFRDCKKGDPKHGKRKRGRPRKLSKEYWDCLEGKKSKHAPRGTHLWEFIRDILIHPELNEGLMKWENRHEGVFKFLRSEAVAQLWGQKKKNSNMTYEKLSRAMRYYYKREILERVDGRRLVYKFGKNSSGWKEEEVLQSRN
In short: as §1

[18] = molecular target: CRX (Homo sapiens, UniProt O43186 1-299); settings: protein: recombinant; tags: N-terminal GST; dsDNA, one strand shown
Sequence of CRX (O43186 whole entry): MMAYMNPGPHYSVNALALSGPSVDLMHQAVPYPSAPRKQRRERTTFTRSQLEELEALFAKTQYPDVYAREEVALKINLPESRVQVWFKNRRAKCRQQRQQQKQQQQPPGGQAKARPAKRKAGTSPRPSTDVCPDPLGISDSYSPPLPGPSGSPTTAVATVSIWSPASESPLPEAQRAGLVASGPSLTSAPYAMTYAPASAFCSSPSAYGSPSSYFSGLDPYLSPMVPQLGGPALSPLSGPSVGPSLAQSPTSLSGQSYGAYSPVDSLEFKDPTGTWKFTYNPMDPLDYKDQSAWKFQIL
In short: as §1

[19] = molecular target: ETV1 (Homo sapiens, UniProt P50549 1-477); settings: protein: recombinant; tags: N-terminal GST; dsDNA, one strand shown
Sequence of ETV1 (P50549 whole entry): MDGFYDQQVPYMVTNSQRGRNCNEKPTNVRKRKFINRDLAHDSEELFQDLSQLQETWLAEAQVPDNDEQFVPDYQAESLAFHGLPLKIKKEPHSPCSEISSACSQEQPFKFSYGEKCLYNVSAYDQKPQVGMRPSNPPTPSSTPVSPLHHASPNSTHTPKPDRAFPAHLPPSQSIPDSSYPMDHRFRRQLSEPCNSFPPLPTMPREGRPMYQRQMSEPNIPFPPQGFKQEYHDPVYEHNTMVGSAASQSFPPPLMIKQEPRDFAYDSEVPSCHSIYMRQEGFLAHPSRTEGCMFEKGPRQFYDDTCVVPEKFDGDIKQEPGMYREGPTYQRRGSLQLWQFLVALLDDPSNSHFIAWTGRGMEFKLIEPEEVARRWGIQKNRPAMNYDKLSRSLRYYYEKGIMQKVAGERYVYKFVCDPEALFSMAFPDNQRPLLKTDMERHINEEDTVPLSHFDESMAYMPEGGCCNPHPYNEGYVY
In short: as §1

With CAATAT the binding signal [1] was 1.27 fold enrichment (6-mer frequency, TF over GST control), the binding signal [2] was 1.29 fold enrichment (6-mer frequency, TF over GST control) and the binding signal [3] was 1.26 fold enrichment (6-mer frequency, TF over GST control). For the same sequence, the binding signal [4] was 1.2 fold enrichment (6-mer frequency, TF over GST control), the binding signal [5] was 1.28 fold enrichment (6-mer frequency, TF over GST control) and the binding signal [6] was 1.24 fold enrichment (6-mer frequency, TF over GST control). For the same sequence, the binding signal [7] was 1.23 fold enrichment (6-mer frequency, TF over GST control), the binding signal [8] was 1.23 fold enrichment (6-mer frequency, TF over GST control) and the binding signal [9] was 1.31 fold enrichment (6-mer frequency, TF over GST control). The binding signal [10] was 1.25 fold enrichment (6-mer frequency, TF over GST control), the binding signal [11] was 1.33 fold enrichment (6-mer frequency, TF over GST control) and the binding signal [12] was 1.11 fold enrichment (6-mer frequency, TF over GST control). The binding signal [13] was 1.23 fold enrichment (6-mer frequency, TF over GST control), the binding signal [14] was 1.28 fold enrichment (6-mer frequency, TF over GST control) and the binding signal [15] was 1.31 fold enrichment (6-mer frequency, TF over GST control). The binding signal [16] was 1.29 fold enrichment (6-mer frequency, TF over GST control), the binding signal [17] was 1.28 fold enrichment (6-mer frequency, TF over GST control) and the binding signal [18] was 1.15 fold enrichment (6-mer frequency, TF over GST control). For the same sequence, the binding signal [19] was 1.27 fold enrichment (6-mer frequency, TF over GST control).
